# How the values were obtained:
# [1] = system: Vero E6 infected with SARS-CoV-2; test: morphology score (similarity to uninfected cells); higher = more like uninfected cells; details: 24 h
# [2] = system: Vero E6 infected with SARS-CoV-2; test: SARS-CoV-2 infection rate relative to infected DMSO; higher = more infection, active = 60 or less; details: 24 h
Compound,morphology score [1],SARS-CoV-2 infection rate [2]
Cc1ccc(-c2c(-c3nn(C)c4ncnc(N5CC[C@H](N6CCCCC6)C5)c34)cnn2C)cc1 (10 µM),0.14,100% (inactive)
O=C(Nc1cccc(C(F)(F)F)c1)Nc1ccc(Br)cc1-c1nnn[nH]1 (10 µM),-0.0612,108% (inactive)
"CC1(C)[C@H]2CC[C@]1(C)[C@@H](O)[C@H]2O [cis-exo-camphanediol-2,3] (10 µM)",0.0601,106% (inactive)
CC(C)c1ccc2oc3nc(N)c(C(=O)O)cc3c(=O)c2c1 [amlexanox] (10 µM),-0.183,111% (inactive)
CN1CC2c3ccccc3Oc3ccc(Cl)cc3C2C1 (stereo unspecified) [asenapine] (10 µM),0.67,41% (active)
NC[C@H]1O[C@H](O[C@H]2[C@H](O[C@@H]3O[C@H](CO)[C@@H](O)[C@H]3O)[C@@H](O)[C@H](N)C[C@@H]2N)[C@H](N)[C@@H](O)[C@@H]1O [ribostamycin-sulfate] (10 µM),0.199,105% (inactive)
O=C(Nc1ccc(C(F)(F)F)cn1)N1CCN(c2ncccc2C(F)(F)F)CC1 (10 µM),0.0927,93.5% (inactive)
CC(C)NCCCn1c(Sc2cc3c(cc2I)OCO3)nc2c(N)ncnc21 (0.833333 µM),0.255,96.5% (inactive)
CC(C)(CO)c1cc2cc(NC(=O)C3(c4ccc5c(c4)OC(F)(F)O5)CC3)c(F)cc2n1C[C@@H](O)CO [tezacaftor] (10 µM),-0.0125,108% (inactive)
Cc1cc(C(=O)O)sc1C(N)C(=O)O (stereo unspecified) (10 µM),-0.0491,95% (inactive)
CS(=O)(=O)Oc1ccc2c(NC(N)=O)c(C(=O)c3ccc(Cl)cc3Cl)oc2c1 [lirimilast] (10 µM),0.204,101% (inactive)
Cn1c2c(c3ccccc31)CCNCC2 (10 µM),0.0193,103% (inactive)
OC(CCCN1CCN(c2ncc(F)cn2)CC1)c1ccc(F)cc1 (stereo unspecified) (10 µM),0.0906,108% (inactive)
OCc1cccnc1 [nicotinyl-alcohol-tartrate] (10 µM),-0.13,118% (inactive)
Cc1cnc(-c2cnc(NCCNc3ccc(C#N)cn3)nc2-c2ccc(Cl)cc2Cl)[nH]1 (0.833333 µM),-0.0902,108% (inactive)
CN(C(=O)CCCOc1ccc2[nH]c(=O)ccc2c1)C1CCCCC1 [cilostamide] (10 µM),-0.131,103% (inactive)
Fc1ccc(C(c2ccc(F)cc2)N2CCN(C/C=C/c3ccccc3)CC2)cc1 [flunarizine] (10 µM),0.364,69.5% (inactive)
CCCCCNC(=N)N/N=C/c1c[nH]c2ccc(OC)cc12 [tegaserod] (10 µM),0.0727,100% (inactive)
N[C@@H](Cn1ccc(=O)n(Cc2ccccc2C(=O)O)c1=O)C(=O)O (10 µM),0.28,79% (inactive)
CCOC(=O)COc1ccc2c(=O)cc(-c3ccccc3)oc2c1 [efloxate] (10 µM),0.19,96.5% (inactive)
CCCCCCCCCCCCCCCCO [1-hexadecanol] (10 µM),-0.278,110% (inactive)
CCN(CC)CCOC(=O)C1(c2ccc([N+](=O)[O-])cc2)CCCC1 [nitrocaramiphen] (10 µM),0.137,104% (inactive)
CC[C@H](NC(=O)c1c(O)c(-c2ccccc2)nc2ccccc12)c1ccccc1 [talnetant] (10 µM),-0.0287,117% (inactive)
Cc1nc(N)sc1-c1ccnc(Nc2ccc(N3CCOCC3)cc2)n1 (0.833333 µM),0.443,93% (inactive)
Nc1n[n+]([O-])c2ccccc2[n+]1[O-] [tirapazamine] (10 µM),0.0691,99.5% (inactive)
O=C(O)c1cccnc1Nc1cccc(C(F)(F)F)c1 [niflumic-acid] (10 µM),0.127,104% (inactive)
Oc1cccc(Nc2ccc(Nc3cccc(O)c3)nn2)c1 [beta-amyloid-synthesis-inhibitor] (10 µM),0.0822,104% (inactive)

Compound,morphology score [1],SARS-CoV-2 infection rate [2]
CN1CCN(c2ccc(-c3cccc(CN4CCOCC4)c3)cc2NC(=O)c2c[nH]c(=O)cc2C(F)(F)F)CC1 (10 µM),0.0309,115% (inactive)
Cc1cc(Nc2ncnc3ccc(-c4ccc(CNCCS(C)(=O)=O)o4)cc23)ccc1Oc1ccn2ncnc2c1 [HER2-Inhibitor-1] (10 µM),0.174,95% (inactive)
CN1CCN(C(=O)O[C@H]2c3nccnc3C(=O)N2c2ccc(Cl)cn2)CC1 (10 µM),-0.0495,108% (inactive)
CCOC(=O)[C@H](CCc1ccccc1)N[C@H]1CCc2ccccc2N(CC(=O)O)C1=O [benazepril] (10 µM),0.413,90.5% (inactive)
COc1ccc(-c2cc(=O)c3c(OC)c(OC)c(OC)c(OC)c3o2)cc1 [tangeritin] (10 µM),0.00246,105% (inactive)
CN(C)CCCOc1nn(Cc2ccccc2)c2ccccc12 [benzydamine] (10 µM),0.4,70.5% (inactive)
COc1ccc(/C=C\c2cc(OC)c(OC)c(OC)c2)cc1OP(=O)(O)O [fosbretabulin] (0.833333 µM),0.0485,112% (inactive)
CO[C@H]1O[C@@H]2O[C@@]3(C)CC[C@H]4[C@H](C)CC[C@@H]([C@H]1C)[C@@]24OO3 [artemether] (10 µM),0.0275,105% (inactive)
CCC(=O)OCC(=O)[C@@]1(OC(=O)CC)[C@@H](C)C[C@H]2[C@@H]3CCC4=CC(=O)C=C[C@]4(C)[C@@]3(Cl)[C@@H](O)C[C@@]21C [beclomethasone-dipropionate] (10 µM),0.126,105% (inactive)
C[C@H](NC(=O)CNC(=O)c1cccc(Cl)c1)c1ccccc1 (10 µM),0.0656,102% (inactive)
COc1cc2nc(N3CCN(C(=O)COc4c(OC)cccc4C(C)C)CC3)nc(N)c2cc1OC (10 µM),-0.065,92.5% (inactive)
Cc1[nH]c(/C=C2\C(=O)Nc3ccccc32)c(C)c1CCC(=O)O [orantinib] (10 µM),0.123,92.5% (inactive)
CCC[C@H](N[C@@H](C)C(=O)N1[C@H](C(=O)O)C[C@@H]2CCCC[C@@H]21)C(=O)OCC [perindopril] (10 µM),0.104,95% (inactive)
CCC(NC(C)C)C(O)c1ccc(O)c2[nH]c(=O)ccc12 (stereo unspecified) [procaterol] (10 µM),0.142,88% (inactive)
Oc1ccc2c3c1O[C@H]1[C@@H](O)CC[C@@]4(O)[C@@H](C2)N(CC2CCC2)CC[C@]314 [nalbuphine] (10 µM),-0.0532,114% (inactive)
COc1cc2c(cc1OC)[C@@]13CCN4CC5=CCO[C@H]6CC(=O)N2[C@H]1[C@H]6[C@H]5C[C@H]43 [brucine] (10 µM),0.0385,105% (inactive)
CC(C)[C@@H](CN1CC[C@@](C)(c2cccc(O)c2)[C@@H](C)C1)NC(=O)[C@H]1Cc2ccc(O)cc2CN1 (10 µM),-0.0336,99.5% (inactive)
CC(=O)OCC(=O)[C@@]1(O)CC[C@H]2[C@@H]3CCC4=CC(=O)CC[C@]4(C)[C@@]3(F)[C@@H](O)C[C@@]21C (10 µM),0.0369,99.5% (inactive)
C[C@H](Oc1ccc(S(C)(=O)=O)cc1C(=O)N1CCN(c2ncc(C(F)(F)F)cc2F)CC1)C(F)(F)F [bitopertin] (10 µM),0.119,108% (inactive)
CCCC(C)(COC(N)=O)COC(=O)NC(C)C (stereo unspecified) (10 µM),-0.33,116% (inactive)
Cc1c(N)c(=O)n(-c2ccccc2)n1C [ampyrone] (10 µM),-0.0355,113% (inactive)
Cc1cccc(NC(=O)CN2CCC(c3ccccn3)CC2)c1 (10 µM),-0.0959,108% (inactive)
COC(=O)[C@H]1[C@H]2C[C@@H]3c4[nH]c5cc(OC)ccc5c4CCN3C[C@H]2C[C@@H](OC(=O)c2cc(OC)c(OC)c(OC)c2)[C@@H]1OC [reserpine] (10 µM),0.127,110% (inactive)
CCOC(=O)Nc1ccc(NCc2ccc(F)cc2)cc1N [Retigabine] (10 µM),0.067,106% (inactive)
COc1cccc(-n2nc(C(=O)O)cc2-c2ccc(C3CCCCC3)c(Cl)c2)c1 (10 µM),0.0895,102% (inactive)
C[N+](C)(C)CC(=O)O [betaine] (10 µM),0.11,102% (inactive)
